PfHsp90 set2 = inhibits growth of yeast expressing Plasmodium falciparum Hsp90. AID 504621. 0.32% of 310,000 active. inhibition, % at 9.4 µM. S. cerevisiae expressing PfHsp90, BacTiter-Glo ATP, 48 h; yeast lacking PDR1 and PDR3 efflux regulators;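 active = every replicate shows inhibition above about 80%, whatever the replicate mean, limit read from the data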;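 note: 0% = DMSO neutral controls and 100% = 20 µM radicicol positive controls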
B2AR ag = activates human beta-2 adrenergic receptor causing internalization. 0.43% of 340,000 active. Am2.2-beta2AR cells, FAP receptor internalization, flow cytometry. response, % (concentration not given with the values). P07550;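 active = response above a set limit, near 3 SD of response in nonfluorescent compounds, cut at about 42% in these data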
Target sequence (P07550 whole entry, looked up): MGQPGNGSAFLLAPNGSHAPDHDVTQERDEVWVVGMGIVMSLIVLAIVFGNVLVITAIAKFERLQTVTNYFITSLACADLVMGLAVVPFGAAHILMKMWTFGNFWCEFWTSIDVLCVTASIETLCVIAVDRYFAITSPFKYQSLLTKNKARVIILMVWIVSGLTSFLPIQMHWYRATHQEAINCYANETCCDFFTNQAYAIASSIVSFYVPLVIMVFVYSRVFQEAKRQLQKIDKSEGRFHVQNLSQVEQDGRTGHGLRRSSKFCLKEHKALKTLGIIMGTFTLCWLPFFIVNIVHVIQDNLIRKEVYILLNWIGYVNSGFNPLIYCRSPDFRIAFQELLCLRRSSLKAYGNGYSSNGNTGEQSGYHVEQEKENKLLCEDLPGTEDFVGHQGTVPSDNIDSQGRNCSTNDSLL
tim23-1 inh = growth inhibitors of tim23-1 mutant yeast | S. cerevisiae tim23-1 growth, BacTiter-Glo luminescence, 24 h | inhibition, % at 20 µM | 1.3% of 330,000 active;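 active = growth inhibition of the mutant yeast at or above 50%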;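 note: temperature-sensitive mutant grown at 25 °C; plate controls were DMSO-treated mutant yeast for no effect and medium wells lacking yeast for full effect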
tim10-1 inh = tim10-1 yeast growth inhibition; 2.2% of 330,000 active; S. cerevisiae tim10-1 ts strain growth, BacTiter-Glo, 24 h; inhibition, % at 20 µM;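 active = inhibition of at least 40%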;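 note: mutant grown at 25 °C; 0% = DMSO wells with yeast and 100% = wells holding no yeast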
TIM10 inh = growth inhibitors of TIM10 yeast strain. inhibition, % at 10 µM. 1.4% of 330,000 active. S. cerevisiae TIM10 strain growth, BacTiter-Glo luminescence, 24 h;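 active = inhibition of 40% or more at the single tested concentration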;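 note: wild-type TIM10 isogenic control strain grown at permissive 25 °C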
tim10-1 confirm = confirmation of tim10-1 mutant yeast growth inhibitors; 56% of 7,400 active; AID 463213; S. cerevisiae tim10-1 ts strain growth, BacTiter-Glo, 24 h; shares compounds with tim10-1 inh; inhibition, % at 20 µM;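 active = inhibition of yeast growth at or above a set limit in either of two repeat tests at 20 µM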;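 note: tim10-1 mutant grown at permissive 25 °C to find synthetic lethal compounds; 0% = DMSO yeast wells and 100% = medium wells without yeast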
tim10 confirm = TIM10 yeast growth inhibition, confirmed; inhibition, % at 10 µM; S. cerevisiae tim10 strain growth, BacTiter-Glo luminescence, 24 h; shares compounds with TIM10 inh; 63% of 4,600 active;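 active = inhibition of yeast growth at or above a set limit in either of two replicates at 10 µM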;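 note: this counterscreen used the strain with wild-type TIM10; 0% = yeast with DMSO and 100% = medium wells lacking yeast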
tim23-1 confirm = tim23-1 yeast growth inhibition, confirmed | inhibition, % at 20 µM | 83% of 4,400 active | S. cerevisiae tim23-1 growth, BacTiter-Glo luminescence, 24 h | shares compounds with tim23-1 inh | AID 463218;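 active = inhibition above about 39% in either of two replicate wells at 20 µM, limit read from the data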;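 note: temperature-sensitive tim23-1 mutant grown at 25 °C; 0% = DMSO wells with yeast and 100% = medium wells without yeast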
Active calls of the source: *; . = no result given; ! = a repeat was not active. Most compounds without a hit are left out; they make up all but 3.8% or so of the library.

SMILES	PfHsp90 set2	B2AR ag	tim23-1 inh	tim10-1 inh	TIM10 inh	tim10-1 confirm	tim10 confirm	tim23-1 confirm
c1ccc2c(CN3CCOCC3)c3ccccc3c(CN3CCOCC3)c2c1	.	4	84*	53*	61*	52*	50*	24
CCc1nc(N)nc(N)c1-c1ccc(N(C)Cc2ccccc2)c([N+](=O)[O-])c1	0	8	.	.	.	.	.	.
O=C(Oc1c(Cl)cc(Cl)c2cccnc12)c1ccco1	129*	8	89*	65*	71*	48*	67*	72*
c1ccn2cc(-c3ccc4c(c3)OCCO4)nc2c1	40	-10	31	19	12	.	.	.
O=c1[nH]c(=O)n(C(c2ccccc2)(c2ccccc2)c2ccccc2)cc1N(CCO)CCO	-12	-8	.	.	.	.	.	.
COc1ccc(N(CC(=O)NCCSCc2ccc(Cl)cc2)S(C)(=O)=O)cc1Cl	-8	-2	27	3	-8	.	.	.
CC(C)(C)c1ccc(S(=O)(=O)N2CCN(CCC#N)CC2)cc1	.	3	51*	50*	17	27	.	37
N#C/C(=C\c1ccc(Cl)c([N+](=O)[O-])c1)c1ccccn1	-24	-6	60*	54*	64*	66*	73*	69*
CCCC(=O)Nn1cnc2c(c1=O)C1(CCCCC1)Cc1ccccc1-2	-8	3	53*	41*	52*	44*	40*	52*
CC12CCC=CC1=C(C=O)C1C2CCC2(C)C(O)CCC12 (stereo unspecified)	-3	11	.	.	.	.	.	.
CCOC(=O)C1(CCCc2ccccc2)CCN(C(=O)c2cc(C)nn2CC)CC1	18	-3	27	24	7	.	.	.
O=C(C=Cc1ccccc1Cl)c1ccccc1	-45	15	.	.	.	.	.	.
O=C1/C(=C/c2ccc([N+](=O)[O-])cc2)CCc2ccccc21	.	.	40	36	32	.	.	.
COc1ccc(NS(=O)(=O)c2ccc3oc(=O)c4[nH]c(=O)c(=O)n(C)c4c3c2)cc1	-5	8	13	-1	12	.	.	.
Cc1ccc(Cl)cc1N1CCN(C(=O)CCCn2c(=O)c3cccn3c3cccnc32)CC1	-7	9	35	36	20	.	.	.
N#CCSc1nccc(/C=C/c2ccccc2)n1	-18	6	19	14	13	.	.	.
COc1cc2c3c(c1)C(C)=CC(C)(C)N3C(=O)C2=O	1	4	57*	41*	12	28	.	57*
CNC(=O)c1ccsc1NC(=O)c1ccc2c(c1)CCCC2	13	-10	63*	49*	54*	30*	47*	72*
Cc1nc2ccc(NC(=O)[C@H](C)N3C(=O)C4CC=CCC4C3=O)cc2s1 (stereo partly specified)	-23	0	19	9	4	.	.	.
CCSc1nsc(NC(=O)Nc2cccc(F)c2)n1	-5	18	78*	61*	69*	72*	60*	84*
COc1ccc(NC(=O)CC2C(=O)N(c3cccc(C)c3)C(=O)N2C2CCCCC2)cc1 (stereo unspecified)	.	-2	23	40	11	23	.	.
COc1cccc(/C=N/NC(=O)NC23CC4CC(CC(C4)C2)C3)c1O	.	1	52*	52*	42*	17	39*	47*
Cc1ccc2nc(N(CCCN(C)C)C(=O)c3ccc(S(=O)(=O)N4CCOCC4)cc3)sc2c1	4	1	-6	-8	5	.	.	.
COc1ccccc1C(=O)OCC(=O)Nc1cccc(S(=O)(=O)N2CCCC2)c1	8	-2	22	20	3	.	.	.
C#CC(=O)CC1(CN(Cc2ccccc2)C(=O)OC(C)(C)C)CCCCC1	5	1	.	.	.	.	.	.
SMILES	PfHsp90 set2	B2AR ag	tim23-1 inh	tim10-1 inh	TIM10 inh	tim10-1 confirm	tim10 confirm	tim23-1 confirm
O=C1/C(=C/c2cccc(F)c2)Oc2cc(O)ccc21	22	16	52*	52*	24	39*	.	71*
CC(C)c1ccc(C(O)P(=O)(OC2CCCCC2)OC2CCCCC2)cc1 (stereo unspecified)	.	11	58*	44*	34	26	.	46*
COc1ccc(C(C)NC(=O)Nc2ccc(C(C)=O)cc2)cc1OC (stereo unspecified)	15	5	-12	-24	4	.	.	.
NNC(=O)c1[nH]c2ccc(Cl)cc2c1-c1ccccc1	16	0	61*	51*	19	52*	.	42*
COc1cc(/C=C2/SC(=S)N(Cc3ccccc3)C2=O)ccc1O	-1	1	42	-1	16	.	.	.
COc1ccc(/C=C/C(=O)C(C(N)=O)=C2SCCS2)cc1	-3	6	8	31	0	.	.	.
CCNC(=S)NNC(=O)c1cc(-c2cccc(OC)c2)nc2ccccc12	-17	2	56*	56*	40	50*	.	54*
Fc1ccccc1/C=N/n1c(C2CCCCC2)n[nH]c1=S	-16	9	65*	43*	48*	35*	51*	61*
Cc1cccc(C)c1N=Nc1c(C)cc(O)cc1C	112*	-1	63*	24	47*	.	65*	-1
Cc1ccc(-n2nc3c(c2NC(=O)c2cc4ccccc4o2)CS(=O)(=O)C3)cc1	-16	3	51*	40*	32	29	.	47*
Cc1cccc(CNc2ncnc3ccc(-c4ccccc4Cl)cc23)c1	-7	5	22	12	0	.	.	.
Cc1ccccc1NC(=O)N(O)C1(C#N)CCCCC1	-17	-6	.	.	.	.	.	.
CCCCNc1c(-c2ccc(SC(C)CC)cc2)nc2ccccn12 (stereo unspecified)	41	12	59*	48*	45*	55*	35*	63*
CCN(CC)CCOc1ccc(Br)cc1	-15	3	-2	-5	4	.	.	.
COc1cccc(C(=O)Oc2ccc3ccc(O)cc3c2)c1	.	.	57*	43*	34	38*	.	54*
COc1ccccc1NCC(=O)N/N=C/c1c(O)ccc2ccccc12	7	13	2	-20	-17	.	.	.
CCOC(=O)c1sc(NC(=O)c2ccccc2)cc1C	31	0	64*	6	50*	.	32*	72*
